# Values joined by “and” are separate entries in the source; they are usually repeats but may differ in a detail not shown here. Equal values may be shown once. Compounds without any hit were thinned out: in the full panel of roughly 83,000, 20% have a hit.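 Method: cells in 96-well plates; compound added at one concentration; 48 h incubation; percent growth measured; values under 10 scored active.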 A number with no mark means an inactive call. Active and inactive are the calls of the source.
# Tested on: HL-60(TB) leukemia
# Experiment: NCI-60 one-dose screen, 48 h (100 = growth as untreated, 0 = no growth, -100 = all killed)
# Settings: 10 µM unless noted
row,Structure (SMILES),growth
1,CC(=O)Nc1ccc(S(=O)(=O)Nc2cccc(-c3nc(-c4ccc(NC(=O)c5cccnc5)cc4Cl)no3)c2)cc1,24%
2,CN(C)c1ccc(-c2c(C#N)c(N)nn2C(=O)c2ccc(NC(=O)c3ccccn3)cc2)cc1,96.5%
3,O=C(O)CNS(=O)(=O)c1ccc(OCCOc2ccc(S(=O)(=O)NCC(=O)O)cc2)cc1,98.7%
4,O=C(O)CCCCSc1ncnc2nc[nH]c12,103%
5,COc1cc2nc(Cl)nc(Nc3ccc(S(=O)(=O)Nc4nccs4)cc3)c2cc1OC,102%
6,Cn1c(=O)cc(NC(=O)CN2CCN(c3cc4c(cc3F)c(=O)c(C(=O)O)cn4C3CC3)CC2)[nH]c1=O,98.2%
7,CC(=O)Nc1ccc(Sc2ccc(NC(C)=O)cc2)cc1,73.1%
8,O=C(Nc1cccc(F)c1)c1cc(=O)[nH]c2cc(Br)ccc12,3.41% (active)
9,C=C1c2nc3ccccc3n2C=C(c2ccc(OC)cc2)N1Cc1ccccc1,80%
10,O=C(CCCCCCSc1nc(-c2ccc(Cl)cc2)cc(-c2ccc(Cl)cc2)n1)NO,9.99% (active)
11,CN(C)c1ccc(Cc2ccc(N(C)C)cc2Cl)c(Cl)c1,5.92% (active)
12,O=C(O)CCCN1C(=O)/C(=C/C(Cl)=C/c2ccccc2)SC1=S,7.56% (active)
13,O=S(=O)(NCCCNc1nccc(-c2c(-c3ccc(F)c(O)c3)nc3sccn23)n1)c1ccccc1,69.8%
14,N#Cc1cc(-c2nc3ccccc3s2)c(=O)n(NS(=O)(=O)c2ccc(Cl)cc2)c1N,103%
15,Cc1cc(N2CCC(N3CCCC3)CC2)nc(/N=C(\N)Nc2ccc(Cl)c(Cl)c2)n1,90.4%
16,COCCOc1cnc2ccn([C@H](C)c3nnc4c(F)cc(-c5cnn(C)c5)cn34)c(=O)c2c1,136%
17,Clc1ccc(C2c3ccccc3-c3nccn32)c(Cl)c1 (stereo not given),48.6%
18,CCCCC1C(=O)N(c2ccccc2)N(c2ccccc2)C1=O,102%
19,COC(=O)c1cccc(NC(=O)c2ccc(-c3cccc(N)c3)o2)c1,99.9%
20,CS(=O)(=O)C1=CN(CCO)C(=O)N2CCCN=C12,109%

row,Structure (SMILES),growth
1,CNc1nnc2n(-c3ccccc3)c(=O)c3cnn(-c4ccccc4)c3n12,70.5%
2,COc1cc(-c2cc(-c3ccc(N(C)C)cc3)nc(N3CCC(O)CC3)c2C#N)cc(OC)c1OC,-23.6% (active)
3,COc1cc2cc(Oc3ccc(NC(=O)Nc4ccc(Cl)c(Cl)c4)cc3)c(C)nc2cc1OCCN1CCOCC1,97.9%
4,O=C(Cn1c2c(c3ccccc31)CCCC2)Nc1ccc(-c2nc3ccccc3s2)cc1,99.1%
5,c1ccc(-c2nc(N3CCNCC3)c3nc(-c4ccccc4)oc3n2)cc1,-49.6% (active)
6,CCc1ccc(CCCC(=O)O)cc1,98.8%
7,[B-][N+](CC)(CC)c1ccccc1,45.6%
8,CO[C@]12C=C/C(=C(/C(=O)OCc3cccnc3)C(=O)CCCCCCCC[C@@]3(OC)C=C/C(=C(/C(=O)OCc4cccnc4)C(=O)CCCCCCCC1)O3)O2,-20.2% (active)
9,COc1cc(C2c3cc(OC(C)=O)c(OC)cc3CC3C(=O)OCC32)ccc1OC(C)=O (stereo not given),71.7%
10,COC(=O)c1ccc(NC(=O)CSc2nc3ccccc3c(=O)n2-c2ccccc2)cc1,93.2%
11,O=S(=O)(NCCCNc1nccc(-c2c(-c3cccc(O)c3)nc3occn23)n1)c1ccc(F)cc1,72.3%
12,COC(=O)/C=C/c1cc(OC(C)=O)c2c(c1)[C@@H](C(=O)OC)[C@H](c1ccc(OC(C)=O)c(OC(C)=O)c1)O2,-42.8% (active)
13,NNC(=O)/C(=C\c1ccc([N+](=O)[O-])cc1)CC(=O)c1ccc(Cl)c(Cl)c1,98.9%
14,Nc1ccc(O)c(C(=O)O)c1,89.4% and 104% and 106%
15,O=S(=O)(CC(O)(c1ccccc1)c1ccccc1)CC(O)(c1ccccc1)c1ccccc1,108%
16,COc1ccc2c(c1)CCCC21C(=O)Nc2ccccc21 (stereo not given),88%
17,CCc1ccc(Nc2cc(C)nc3nc(C)nn23)cc1,-54.6% (active)
18,CN(CCC(=O)/C(=C\c1ccccc1)c1ccc(Cl)cc1)Cc1ccccc1,41%
19,CCc1ccccc1-n1c(-c2ccc(Cl)cc2)cc(-c2ccc(Cl)cc2)c(C#N)c1=O,82.7%
20,CSc1ccc(/C=C2\C=C(CC(=O)NCc3ccc(C(=O)c4ccccc4)cc3)c3cc(F)ccc32)cc1,-30.3% (active)

# From PubChem BioAssay (NCI)
